In PubChem BioAssay AID778 (Sanford-Burnham Center for Chemical Genomics, 2007):
In all, about 96,000 compounds went through this assay and about 20,000 (21%) were called active.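 How the source made its calls: active means CYP2C19 inhibition above a set limit at 5 µM in the primary screen (cut at about 50% in these data); inactive means the rest.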 Not all results are given here.

Target: Cytochrome P450 2C19 (Homo sapiens) (UniProt P33261)
Assay: blockers of cytochrome P450 2C19 activity – biochemical, luminescence, ADME assay, primary screen (AID 778);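 further: plate controls were negative control wells for no effect and 2.5 mM tranylcypromine positive control for full effect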
Conditions: CYP2C19 Supersomes, luciferin-H EGE luminescence, 30 min; at 5 µM; active compounds read high

Chain of Cytochrome P450 2C19 (Homo sapiens) (P33261 whole entry, looked up): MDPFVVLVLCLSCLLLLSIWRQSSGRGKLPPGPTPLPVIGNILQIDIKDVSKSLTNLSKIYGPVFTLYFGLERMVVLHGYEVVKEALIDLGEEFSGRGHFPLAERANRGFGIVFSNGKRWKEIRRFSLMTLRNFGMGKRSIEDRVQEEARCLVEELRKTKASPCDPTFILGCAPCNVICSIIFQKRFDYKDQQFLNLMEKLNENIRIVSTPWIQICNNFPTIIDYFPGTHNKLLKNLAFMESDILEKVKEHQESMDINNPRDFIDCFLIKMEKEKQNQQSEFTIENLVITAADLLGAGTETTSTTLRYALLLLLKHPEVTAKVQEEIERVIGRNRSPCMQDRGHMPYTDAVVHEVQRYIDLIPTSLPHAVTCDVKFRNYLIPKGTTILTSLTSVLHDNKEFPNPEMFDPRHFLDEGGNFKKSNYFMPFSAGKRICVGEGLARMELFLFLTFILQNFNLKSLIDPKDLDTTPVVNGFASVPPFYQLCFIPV

inhibition, active:
CCC1=C(C(=O)OC)C(c2cc(OC)ccc2OC)C(C#N)=C(N)O1 (configuration not stated) 54.8%
Cc1ccc(/C=N/NC(=O)Cn2nc(C)c(Br)c2C)o1 50.5%
CC(C)C[C@@H](N)c1nnc(SCC(=O)c2ccc(Cl)cc2)o1 90.5%
CC(c1ccco1)N(C(=O)c1ccc(S(=O)(=O)N2CCCCC2)cc1)c1ccccn1 (configuration not stated) 59.1%
CCOc1ccc(OCC)c(NC(=O)C2CCN(S(=O)(=O)c3c(C)noc3C)CC2)c1 54.5%
Cc1cc(C)c2nc(SCCC#N)nc(C)c2c1 53.5%
O=S(N1CCCCCC1)C12CC3CC(CC(C3)C1)C2 (configuration not stated) 77.6%
N=c1n(Cc2ccc(Cl)cc2)c2ccccc2n1CC(O)c1ccco1 (configuration not stated) 83.1%
CCOc1ccccc1NC(=O)CCN1CCN(S(=O)(=O)c2ccc(OC)cc2)CC1 68.5%
Cc1ccc(C)c(NS(=O)(=O)c2cc(Br)cnc2N)c1 61.5%
COc1ccc(Cn2nnc3c(=O)[nH]c(C4CCN(C(=O)c5ccccc5Cl)CC4)nc32)cc1 57.2%
CCS(=O)(=O)n1nc(-c2ccccc2)nc1SCc1ccccc1 90.1%
Cc1cc(OCCOc2cccc3cccnc23)c(C)cc1Cl 73.2%
O=C(Nc1ccn(Cc2ccc(F)cc2)n1)c1ccncc1 97.8%
CCc1cccc(C)c1NC(=O)CSc1nnc(-c2ccco2)n1N 76%

inhibition, inactive:
O=C(NC12CC3CC(CC(C3)C1)C2)N1CCCC(CO)C1 (configuration not stated) 6.5%
Cc1ccc(C(=O)CS(C)(=O)=O)cc1 1%
CCc1c(-c2ccccc2)nc(N)c(C#N)c1-c1cccs1 2.8%
N#CCCN1CCN(S(=O)(=O)c2ccc(S(=O)(=O)N3CCCC3)cc2)CC1 -7.1%
Cc1cc(C)n(-c2nc(SCC(=O)N3CCCC3)c3c4c(sc3n2)CCCC4)n1 49.7%
O=C(NC(c1ccccc1)c1ccccc1)N1CCN(CCO)CC1 3.6%
CC1(C)CC(O)C(CCC(O)c2ccccc2)C(C)(C)N1 (configuration not stated) -6.9%
O=C(NCCCNCc1ccccc1)c1ccc(/C=N/O)nc1 -13.4%
CCC(C)NC(=O)C1CCC(=O)N1Cc1ccc(C)cc1 (configuration not stated) 28.1%
COc1ccccc1N(C)S(=O)(=O)c1ccc(C(=O)N2CCC(C(N)=O)CC2)cc1 8.7%
CCOc1ccc(NC(=O)Nc2ccc(N(C)C(C)=O)cc2)cc1 -7.4%
Cc1nn(C)cc1C(=O)NNC(=S)Nc1ccc(Cl)cc1 8.5%
CCCc1nc2ccccc2c(C(=O)OCC(=O)c2ccc3c(c2)NC(=O)CO3)c1CC -9.7%
O=C(Nc1ccccc1)c1cccnc1Nc1ccccc1 2.2%
CCCOc1ccc(NC(=O)C2CCCNC2=O)cc1 (configuration not stated) 3.9%
Cc1[nH]c2ccccc2c1C(=O)CSCC(=O)O 0.7%
CCCCNC(=O)C1CCCNC1=O (configuration not stated) -19%
CCOc1nc(OCC)nc(-n2cc(-c3ccccc3)nn2)n1 3.5%
O=C(Cn1nnc(-c2ccccc2)n1)NCc1ccccc1 45.4%
Cc1cc(C(=O)Nc2c(C)nn(Cc3ccccc3)c2C)on1 11.7%
CCC(C)(C)n1nnnc1C(c1cccs1)N1CCN(c2nc3ccccc3s2)CC1 (configuration not stated) 49.9%
O=C(NC1CCC(O)CC1)c1ccc(S(=O)(=O)NCc2ccco2)cc1 (configuration not stated) -9%
O=C(CCn1c(=S)[nH]c2ccccc2c1=O)NCCCN1CCCC1=O 5.4%
Cc1noc(C)c1C(=O)N(CC(=O)NC1CCCC1)Cc1ccccc1F -7.6%
CCOC(=O)C(CCOc1cccc(CC)c1)C(=O)OCC 42%
CCOC(=O)c1cc2n(c1N)-c1ccccc1C2=O 26.7%
COC(=O)c1sccc1N/N=C(\C)c1ccc(F)c(Cl)c1 -0.3%
O=C(Oc1ccc2c(c1)CCC2)N1CCOCC1 11.1%
O=C(c1cccc(N2CCCC2=O)c1)N1CCOCC1 -8.7%
O=C(NCc1ccco1)c1cc2sccc2n1Cc1ccc(F)cc1 32.8%
O=C1C=C(NCCNc2c(F)c(F)c(CO)c(F)c2F)CCC1 4.9%
COC(=O)c1ccc(S(=O)(=O)N2CCC(c3nc4ccccc4o3)CC2)cc1 8.7%
COc1ccc(CCNC(=O)CSc2nnc(CNC(=O)c3cccs3)o2)cc1OC 2.4%
CS(=O)(=O)N(Cc1ccc(Cl)cc1)c1ccc(C(=O)NCCSCc2ccco2)cc1 -3.9%
Cc1ccc(NC(=S)NC(=O)c2ccc(-c3ccccc3)cc2)c(C)c1 8.6%
COc1ccc(OC)c(NC(=O)CN2CCN(C(=O)c3ccco3)CC2)c1 8.8%
COc1ccc(NC(=O)COC(=O)Cn2c(C)nc3ccccc32)cc1OC -0.3%
CCOC(=O)c1sc(NC(=O)C(CC)Sc2nccn2C)nc1C (configuration not stated) 28%
COC(=O)c1ccc(NC(=O)CN(c2ccc(C)cc2)S(=O)(=O)c2c(C)n[nH]c2C)cc1 35%
CCCNC(=O)c1ccccc1NC(=O)CSCc1ccc(OC)cc1 45.7%
CC(C)(C)c1cc(C(=O)NCc2cccnc2)ccn1 46.9%
O=C(NCCN=C1NS(=O)(=O)c2ccccc21)c1ccc(S(=O)(=O)N2CCOCC2)cc1 -2%
COc1ccc(CNC(=O)C2CCC(CNc3c(N4CCOCC4)c(=O)c3=O)CC2)cc1 (configuration not stated) -12.8%
Cc1ccc2cc(C#N)c(SCC(=O)NCC3CCCO3)nc2c1C (configuration not stated) -2.3%
CCOc1ccc(C(=O)NCCCN2CCCC2=O)cc1 15.8%
Cc1cccc(N(CC(=O)N2CCOCC2)S(C)(=O)=O)c1 3.3%
FC(F)(F)c1nnc2sc(-c3ccco3)nn12 10.3%
CCCCC(=O)Nc1cc(C)c2c(=O)oc3ccccc3c2n1 16.3%
CCC(C)Sc1nnc(-c2c[nH]c3ccccc23)n1CCOC (configuration not stated) 15.6%
O=C(Cc1cccc2ccccc12)Nc1ccc2oc(-c3ccccc3)nc2c1 5.7%
Cc1ccc(CNC(=O)C2CCCN2C(=O)NCc2ccccc2)cc1 (configuration not stated) 0.7%
CN1/C(=c2/s/c(=C3/C(=O)N(c4ccccc4)NC3=Nc3ccccc3)n(C)c2=O)C(C)(C)c2ccccc21 38.5%
O=C(CCC(=O)OCc1cccc(C(=O)Oc2ccccc2)c1)Nc1cccc2ccccc12 3.8%
CNC(=O)c1nnc(Cc2ccc(Cl)cc2)o1 45.2%
Cc1cccc(C)c1NC(=O)CCCSc1nnc(-c2ccco2)n1-c1ccccc1 23.1%
CCC(=O)NNc1cc(=O)c2c(=O)n(C)c(=O)n(C)c2[nH]1 11.1%
CC(C)(C)NC(=O)c1cc(NC(=O)c2ccco2)cc(NC(=O)c2ccco2)c1 20.8%
